From PubChem BioAssay AID1159580 (chemical genetic matrix, 2015)
Where “and” joins values, the source holds several entries; their conditions need not be identical. Equal values may be shown once. In all, about 5,500 compounds went through this assay and about 2,000 (36%) were called active. Roughly 18% stayed inconclusive and do not appear here. No stated cut-off is given here; in the data, active means normalized growth mostly below about 0.91 (no sharp cut-off); inconclusive means no clear call, values can overlap the other calls; inactive means mostly above about 0.92. The list shows a part of the results.

Assay: chemical genetic growth profiling, strain panel (AID 1159580);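 further: tested at 20 µM; growth read once vehicle control cultures reached saturation at 30 °C; 1 = growth at the plate median or of vehicle wells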
Conditions: S. cerevisiae deletion strains, growth OD

Measured: normalized growth

NC(=O)c1ccccc1O
inactive: locus YAL021C, strain ccr4, stronger effect = lower value 0.988 | locus YAL026C, strain drs2, stronger effect = lower value 0.996 | locus YAL030W, strain snc1, stronger effect = lower value 0.966 | locus YBL061C, strain skt5, stronger effect = lower value 0.97 | locus YBR009C, strain hhf1, stronger effect = lower value 1.04 | locus YBR021W, strain FUR4, stronger effect = lower value 1.04 | locus YBR023C, strain chs3, stronger effect = lower value 0.987 | locus YBR171W, strain sec66, stronger effect = lower value 0.959 | locus YBR229C, strain ROT2, stronger effect = lower value 0.999 | locus YBR231C, strain swc5, stronger effect = lower value 0.988 | locus YBR279W, strain paf1, stronger effect = lower value 0.997 | locus YCL011C, strain gbp2, stronger effect = lower value 0.956 | locus YCL016C, strain dcc1, stronger effect = lower value 1.01 | locus YCL029C, strain bik1, stronger effect = lower value 1.02 | locus YCL061C, strain MRC1, stronger effect = lower value 0.963 | locus YCL069W, strain vba3, stronger effect = lower value 0.974 | locus YCR088W, strain abp1, stronger effect = lower value 0.974 | locus YDL005C, strain med2, stronger effect = lower value 0.972 | locus YDL035C, strain GPR1, stronger effect = lower value 1.01 | locus YDL040C, strain nat1, stronger effect = lower value 0.984 | locus YDL074C, strain BRE1, stronger effect = lower value 0.997 | locus YDL101C, strain DUN1, stronger effect = lower value 1.01 | locus YDL134C, strain PPH21, stronger effect = lower value 1 | locus YDL185W, strain tfp1, stronger effect = lower value 1.01 | locus YDL192W, strain arf1, stronger effect = lower value 1.01 | locus YDR001C, strain nth1, stronger effect = lower value 0.967 | locus YDR069C, strain doa4, stronger effect = lower value 0.952 | locus YDR101C, strain arx1, stronger effect = lower value 1 | locus YDR137W, strain rgp1, stronger effect = lower value 0.964 | locus YDR159W, strain sac3, stronger effect = lower value 0.985 | locus YDR162C, strain NBP2, stronger effect = lower value 1.01 | locus YDR195W, strain ref2 0.927 | locus YDR297W, strain sur2, stronger effect = lower value 0.981 | locus YDR318W, strain mcm21, stronger effect = lower value 1.01 | locus YDR334W, strain swr1, stronger effect = lower value 0.935 | locus YDR335W, strain msn5, stronger effect = lower value 0.947 | locus YDR388W, stronger effect = lower value 1.01 | locus YDR392W, strain spt3, stronger effect = lower value 1.05 | locus YDR502C, strain sam2, stronger effect = lower value 0.997 | locus YEL003W, strain gim4, stronger effect = lower value 0.981 | locus YEL037C, strain rad23, stronger effect = lower value 0.976 | locus YEL061C, strain CIN8 (second series), stronger effect = lower value 0.98 | locus YEL061C, strain CIN8, stronger effect = lower value 1 | locus YER015W, strain faa2, stronger effect = lower value 1.01 | locus YER016W, strain bim1, stronger effect = lower value 1.01 | locus YER110C, stronger effect = lower value 1.01 | locus YER111C, strain swi4, stronger effect = lower value 0.97 | locus YER155C, strain BEM2 (second series), stronger effect = lower value 0.929 | locus YER155C, strain BEM2, stronger effect = lower value 1.01 | locus YER167W, strain BCK2, stronger effect = lower value 1.01 | locus YFR010W, strain ubp6, stronger effect = lower value 0.96 | locus YGL078C, strain dbp3, stronger effect = lower value 1 | locus YGL086W, strain mad1, stronger effect = lower value 0.998 | locus YGL167C, strain pmr1, stronger effect = lower value 0.961 | locus YGL173C, strain kem1, stronger effect = lower value 0.968 | locus YGL227W, strain vid30, stronger effect = lower value 0.975 | locus YGL240W, strain doc1, stronger effect = lower value 0.981 | locus YGL248W, strain PDE1, stronger effect = lower value 1 | locus YGL253W, strain hxk2, stronger effect = lower value 0.997 | locus YGR135W, strain pre9, stronger effect = lower value 1.02 | locus YGR229C, strain SMI1, stronger effect = lower value 1.01 | locus YGR252W, strain gcn5, stronger effect = lower value 1.03 | locus YHR013C, strain ard1, stronger effect = lower value 0.988 | locus YHR027C, strain rpn1, stronger effect = lower value 0.991 | locus YHR030C, strain SLT2, stronger effect = lower value 1 and 1.07 | locus YHR079C, strain IRE1 (second series), stronger effect = lower value 1.02 | locus YHR079C, strain IRE1, stronger effect = lower value 1.06 | locus YHR094C, strain hxt1, stronger effect = lower value 1 | locus YHR129C, strain ARP1, stronger effect = lower value 1.01 | locus YHR142W, strain chs7, stronger effect = lower value 0.946 | locus YHR200W, strain rpn10, stronger effect = lower value 1 | locus YIL066C, strain RNR3, stronger effect = lower value 0.993 | locus YIL073C, strain SPO22, stronger effect = lower value 1.05 | locus YIL125W, strain kgd1, stronger effect = lower value 1 | locus YIR030C, strain dcg1, stronger effect = lower value 1.01 | locus YJL092W, strain hpr5, stronger effect = lower value 0.96 | locus YJL095W, strain BCK1 (second series), stronger effect = lower value 0.973 | locus YJL095W, strain BCK1, stronger effect = lower value 1 and 1.05 | locus YJL115W, strain asf1, stronger effect = lower value 0.985 | locus YJL129C, strain trk1, stronger effect = lower value 0.992 | locus YJL134W, strain LCB3, stronger effect = lower value 1 | locus YJL154C, strain vps35, stronger effect = lower value 0.965 | locus YJL164C, strain tpk1, stronger effect = lower value 1 | locus YJL166W, strain qcr8, stronger effect = lower value 0.924 | locus YJL168C, strain set2, stronger effect = lower value 1.01 | locus YJL187C, strain SWE1 (second series), stronger effect = lower value 1.01 | locus YJL187C, strain SWE1, stronger effect = lower value 0.989 | locus YJR043C, strain POL32, stronger effect = lower value 0.985
